nsP2pro primary – Primary qHTS for inhibitors of NSP2Pro chikungunya virus (CHIKV) | Polyprotein P1234 (Chikungunya virus (strain S27-African prototype)), Q8JUX6 | FRET peptide cleavage, nsP2pro, fluorescence 1 h | Potency, µM (titrated, usually from 24.9 µM), for inactives: at the highest dose activity change, negative = inhibition, hits mostly inhibitors | 1.1% of 31,000 active; also: nearly all actives have a fitted effect of over 60% in size
Target sequence (Q8JUX6 whole entry, looked up): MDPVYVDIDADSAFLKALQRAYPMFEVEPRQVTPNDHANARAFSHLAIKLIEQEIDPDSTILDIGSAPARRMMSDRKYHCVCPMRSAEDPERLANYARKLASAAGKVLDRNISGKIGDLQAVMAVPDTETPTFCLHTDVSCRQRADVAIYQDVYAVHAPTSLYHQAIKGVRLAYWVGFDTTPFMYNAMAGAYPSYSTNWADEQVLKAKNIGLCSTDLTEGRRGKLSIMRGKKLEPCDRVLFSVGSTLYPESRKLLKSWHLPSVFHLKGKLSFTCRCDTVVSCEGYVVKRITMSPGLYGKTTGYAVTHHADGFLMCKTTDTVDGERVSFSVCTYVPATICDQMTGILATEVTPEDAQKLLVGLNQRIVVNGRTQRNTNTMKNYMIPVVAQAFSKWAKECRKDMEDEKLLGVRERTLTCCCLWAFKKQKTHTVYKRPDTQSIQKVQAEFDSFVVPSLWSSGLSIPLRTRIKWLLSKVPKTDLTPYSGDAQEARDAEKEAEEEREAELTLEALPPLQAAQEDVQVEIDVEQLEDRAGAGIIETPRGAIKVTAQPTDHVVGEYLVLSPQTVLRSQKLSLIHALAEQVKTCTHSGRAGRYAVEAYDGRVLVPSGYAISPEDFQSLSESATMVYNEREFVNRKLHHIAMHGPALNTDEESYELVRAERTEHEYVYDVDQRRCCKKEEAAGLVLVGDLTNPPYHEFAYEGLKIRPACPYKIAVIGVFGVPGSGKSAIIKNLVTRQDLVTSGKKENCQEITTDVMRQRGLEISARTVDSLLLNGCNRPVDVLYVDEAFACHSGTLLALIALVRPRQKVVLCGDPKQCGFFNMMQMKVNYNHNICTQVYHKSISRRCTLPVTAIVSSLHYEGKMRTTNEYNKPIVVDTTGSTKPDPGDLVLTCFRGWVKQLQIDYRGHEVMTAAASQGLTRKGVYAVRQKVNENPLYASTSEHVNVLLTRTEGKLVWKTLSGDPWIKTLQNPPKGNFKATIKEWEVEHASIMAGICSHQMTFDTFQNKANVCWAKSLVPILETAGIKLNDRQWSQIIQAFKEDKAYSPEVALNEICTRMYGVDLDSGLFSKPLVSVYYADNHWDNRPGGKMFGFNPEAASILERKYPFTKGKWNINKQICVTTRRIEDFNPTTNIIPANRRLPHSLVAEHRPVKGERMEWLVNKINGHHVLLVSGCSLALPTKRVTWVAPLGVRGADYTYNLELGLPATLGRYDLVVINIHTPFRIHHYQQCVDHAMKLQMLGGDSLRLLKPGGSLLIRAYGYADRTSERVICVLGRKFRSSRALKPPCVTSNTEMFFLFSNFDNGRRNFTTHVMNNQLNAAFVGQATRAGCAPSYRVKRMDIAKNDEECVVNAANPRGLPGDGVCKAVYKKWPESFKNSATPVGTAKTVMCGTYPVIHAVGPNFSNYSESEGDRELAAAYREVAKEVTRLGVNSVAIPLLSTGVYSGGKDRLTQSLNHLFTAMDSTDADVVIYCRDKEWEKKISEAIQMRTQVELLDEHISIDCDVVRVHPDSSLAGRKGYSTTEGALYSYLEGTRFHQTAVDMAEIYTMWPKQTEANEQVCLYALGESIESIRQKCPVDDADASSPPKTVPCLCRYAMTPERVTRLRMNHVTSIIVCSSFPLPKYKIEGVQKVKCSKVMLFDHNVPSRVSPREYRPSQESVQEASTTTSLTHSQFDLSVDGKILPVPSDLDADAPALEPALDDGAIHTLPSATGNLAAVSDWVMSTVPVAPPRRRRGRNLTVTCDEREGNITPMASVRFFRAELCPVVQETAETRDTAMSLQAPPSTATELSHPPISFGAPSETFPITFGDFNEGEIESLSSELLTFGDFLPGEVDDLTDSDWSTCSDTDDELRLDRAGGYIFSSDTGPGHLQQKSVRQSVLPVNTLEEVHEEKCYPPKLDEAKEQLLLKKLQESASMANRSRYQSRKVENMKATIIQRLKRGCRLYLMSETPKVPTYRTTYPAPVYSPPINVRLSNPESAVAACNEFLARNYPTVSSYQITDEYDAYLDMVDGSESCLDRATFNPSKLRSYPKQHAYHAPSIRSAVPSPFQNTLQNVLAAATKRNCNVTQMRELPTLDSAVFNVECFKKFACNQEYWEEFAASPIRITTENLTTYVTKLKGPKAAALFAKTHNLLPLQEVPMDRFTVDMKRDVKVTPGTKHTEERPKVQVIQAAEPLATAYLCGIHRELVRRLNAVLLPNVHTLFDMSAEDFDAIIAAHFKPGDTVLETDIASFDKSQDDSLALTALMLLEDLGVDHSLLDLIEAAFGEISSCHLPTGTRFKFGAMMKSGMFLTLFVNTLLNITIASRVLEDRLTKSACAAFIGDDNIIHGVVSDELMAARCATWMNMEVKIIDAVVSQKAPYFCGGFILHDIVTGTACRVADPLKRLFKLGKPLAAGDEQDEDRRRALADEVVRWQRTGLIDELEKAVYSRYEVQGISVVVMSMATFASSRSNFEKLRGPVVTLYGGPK
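FRET cleavage of 2.5 uM peptide 2 by 150 nM CHIKV protease domain at pH 8.0 (Tris, Tween 20). Compounds at 7 concentrations (up to 25 uM) preincubated 15 min. Fluorescence read after 1 h at room temperature.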
CHIKV nsP2 cell – Secondary cell base assay for inhibitors of NSP2Pro Chikungunya virus (CHIKV); cell-based CHIKV nsP2 protease reporter assay; 10% of 450 active; Potency, µM (series often up to 51.1 µM), for inactives: at the top dose activity change, negative = inhibition, most hits filed as inhibitors; shares compounds with nsP2pro primary; also: nearly all actives have a fitted effect of over 70% in size
NSP2 full ctr – Selectivity profile for inhibitors of NSP2Pro chikungunya virus (CHIKV): Full length NSP2 enzyme counterscreen (CHIKV-NSP2); shares compounds with nsP2pro primary; Full-length CHIKV NSP2 protease enzymatic counterscreen; Potency, µM (series often up to 50.7 µM), inactives show at the highest dose activity change, negative = inhibition, actives largely listed as inhibitors; 39% of 410 active; also: nearly all actives have a fitted effect of over 65% in size
Furin counter – Selectivity profile for inhibitors of NSP2Pro chikungunya virus (CHIKV): Human furin counterscreen | shares compounds with nsP2pro primary | Recombinant human furin enzymatic counterscreen, fluorogenic substrate | Potency, µM (doses to about 50.6 µM), for inactives: at the top dose activity change, negative = inhibition, hits mostly inhibitors | 6% of 410 active
nsP2 NS23 pep – Selectivity profile for inhibitors of NSP2Pro chikungunya virus (CHIKV): Endogenous NS2/3 peptide Counterscreen; shares compounds with nsP2pro primary; Purified CHIKV nsP2 protease, endogenous NS2/3 peptide cleavage; Potency, µM (doses to about 51 µM), for the others: top-dose activity change, negative = inhibition, usual class: inhibitors; 34% of 410 active; also: nearly all actives have a fitted effect of over 55% in size
Papain counter – Selectivity profile for inhibitors of NSP2Pro chikungunya virus (CHIKV): Papain Counterscreen. shares compounds with nsP2pro primary. purified papain protease activity, enzymatic inhibition. Potency, µM (top dose mostly 51 µM), for inactives: at the highest dose activity change, negative = inhibition, usual class: inhibitors. 5% of 410 active. AID 1964104, 2024
nsP2pro confirm – Confirmatory qHTS for inhibitors of NSP2Pro chikungunya virus (CHIKV). Potency, µM (highest dose often 25.5 µM), for inactives: at the top dose activity change, negative = inhibition, usual class: inhibitors. AID 1964105, 2024. shares compounds with nsP2pro primary. CHIKV nsP2 protease enzymatic activity, qHTS. 43% of 410 active; also: nearly all actives have a fitted effect of over 75% in size
HCV NS3 counter – Selectivity profile for inhibitors of NSP2Pro chikungunya virus (CHIKV): NS34A-HCV Counterscreen; AID 1964106, 2024; HCV NS3/4A protease biochemical counterscreen; 20% of 410 active; shares compounds with nsP2pro primary; Potency, µM (top dose mostly 50.9 µM), most hits filed as inhibitors; also: nearly all actives have a fitted effect of over 55% in size
Starred values were filed as active, the others as inactive; i = inactive; ? = inconclusive; . = no result given; [ ] = dose if it differs, or a comment. The full list was thinned out, with hits kept by preference. Calls follow the shape of the full dose curve. % is scaled to controls: 0 for no effect and ±100 for the full control effect; potency is read from the fitted curve at half-maximal effect.

SMILES	nsP2pro primary	others
OC[C@@]1(O)CO[C@H](OC[C@H]2O[C@@H](OC(CCCCc3ccc(O)cc3)CCc3ccc(O)cc3)[C@H](O)[C@@H](O)[C@@H]2O)[C@@H]1O (stereo partly specified)	-19%[10 µM]
CO[C@H]1C[C@@H](O[C@@H]2/C(C)=C/C[C@@H]3C[C@@H](C[C@]4(CC[C@H](C)[C@@H](C5CCCCC5)O4)O3)OC(=O)[C@@H]3C=C(C)/C(=N/O)[C@H]4OC/C(=C\C=C\[C@@H]2C)[C@]43O)O[C@@H](C)[C@H]1O	-3%
Cc1ccc(CNC(=O)N2CCCC(c3nn[nH]n3)C2)cc1 (stereo unspecified)	2%
O=C(Nc1cncc(Cc2ccccc2)c1)c1ccc(-c2cccc([N+](=O)[O-])c2)o1	-12%
Cc1cccc(-c2nc3c4ccccc4n(CC(=O)Nc4cc(F)ccc4F)c(=O)n3n2)c1	-14%
COc1ccc(-n2ncc3c2CCCC3NC(=O)c2cnc(C)cn2)cc1 (stereo unspecified)	-7%
CCOC(=O)c1ccc(N2C(=O)c3n[nH]c(-c4ccco4)c3C2c2cccc(F)c2)cc1 (stereo unspecified)	18%
c1ccc(-c2nc(NCc3ccc(-c4cccnc4)cc3)c3ccccc3n2)cc1	1%
CC1(C(=O)N2CCC(c3ccccc3)CC2)CCc2cnc(Nc3ccncc3)nc21 (stereo unspecified)	i
CCOC(=O)c1cccc(CNc2ccc(N(C)C(=O)Nc3ccccc3)cc2)c1	?	CHIKV nsP2 cell=?;NSP2 full ctr=-13%;Furin counter=-11%;nsP2 NS23 pep=-8%;Papain counter=?;nsP2pro confirm=-3%;HCV NS3 counter=i
CCN(Cc1cccnc1)C(=O)CN(c1ccc(OC)nc1)S(=O)(=O)c1ccccc1C	1%
COc1ccc(F)c(F)c1C(=O)c1cnc(NC2CCN(S(C)(=O)=O)CC2)nc1N	-2%
CCOC(=O)[C@H](CCc1ccccc1)N[C@@H](C)C(=O)N1CCC[C@H]1C(=O)O	3%
O=C(CN1CCCCC1)N1CCCC(N2CCN(Cc3ccc4c(c3)OCO4)CC2)C1 (stereo unspecified)	5%
CN1CCCCCC(O)c2cc(C(=O)N3CCN(c4ccc(F)cc4)CC3)ccc21 (stereo unspecified)	-16%
NCCC(=O)N1CCC2(CC1)CN(C(=O)c1ccc(Cl)cc1)CCO2	7.9µM*	CHIKV nsP2 cell=-11%;NSP2 full ctr=12µM*;Furin counter=11%;nsP2 NS23 pep=18µM*;Papain counter=-2%;nsP2pro confirm=9µM*;HCV NS3 counter=2.9µM*
O=C(c1cc(-c2ccco2)[nH]n1)N1CCSC(c2cc(F)ccc2F)CC1 (stereo unspecified)	3.2µM*	CHIKV nsP2 cell=6%;NSP2 full ctr=5.8µM*;Furin counter=-9%;nsP2 NS23 pep=?;Papain counter=-19%;nsP2pro confirm=9µM*;HCV NS3 counter=16µM*
CC(C)Oc1ccc(C(=O)Nc2ccc(-c3nc4ccccc4[nH]3)cc2)cc1	-1%
Cc1[nH]cnc1C[C@H]1CCc2c(C)c3ccccc3n2C1=O	?	CHIKV nsP2 cell=-7%;NSP2 full ctr=97%;Furin counter=-4%;nsP2 NS23 pep=-7%;Papain counter=-6%;nsP2pro confirm=53%;HCV NS3 counter=i
Fc1ccc2nc(CCC#Cc3ccccn3)cn2c1	?	CHIKV nsP2 cell=-3%;NSP2 full ctr=11%;Furin counter=-6%;nsP2 NS23 pep=2%;Papain counter=11%;nsP2pro confirm=3%;HCV NS3 counter=i
COc1ccc(-c2ccc3ncc(Nc4ccncc4)n3n2)cn1	i
COc1ccc(S(=O)(=O)Nc2ccc(C)n(CC(=O)O)c2=O)cc1	-11%
CCOc1ccc(NC(=O)c2ccc(-c3nc4ccccc4[nH]3)cc2)cc1Cl	1%
Cn1nc(C(=O)NC2CC2)c2c1CN(C(=O)Cc1cccc(F)c1)C2	-10%
C=C[C@]1(C)C[C@@H](OC(=O)CSC2C[C@H]3CC[C@@H](C2)N3C)C2(C)[C@H](C)CCC3(CCC(=O)[C@H]32)[C@@H](C)[C@@H]1O (stereo partly specified)	11%
SMILES	nsP2pro primary	others
COc1ccc(CC(=O)N[C@H](C)c2onc(C)c2C(=O)O)cc1	-6%[39.2 µM]
CCCS(=O)(=O)Nc1ccc(=O)n2c1[C@@H]1C[C@@H](CN(C(=O)c3ccc(F)cc3)C1)C2	-1%[39.2 µM]
Cc1ccc(CN2CC[C@H](c3nnc(-c4ccco4)o3)C2)o1	2%[39.2 µM]
Cc1cccc(CS(=O)(=O)c2ncc(Cl)c(C(=O)NCc3ccccc3)n2)c1	3.5µM*	CHIKV nsP2 cell=2.6µM*;NSP2 full ctr=9.2µM*;Furin counter=-6%;nsP2 NS23 pep=6.5µM*;Papain counter=-7%;nsP2pro confirm=4.5µM*;HCV NS3 counter=?
C=CCc1ccc(O)c(OC)c1	-20%
CC(NC(CCc1ccccc1)C(=O)O)C(=O)N1C(=O)N(C)CC1C(=O)O (stereo unspecified)	?	CHIKV nsP2 cell=3%;NSP2 full ctr=15µM*;Furin counter=51%;nsP2 NS23 pep=-25%;Papain counter=-16%;nsP2pro confirm=?;HCV NS3 counter=i
O=S(=O)(Nc1cc(Cl)c(Oc2cnc3ccccc3c2)c(Cl)c1)c1ccc(Cl)cc1Cl	3%
c1cc2c(cc1CNc1ccc(N3CCCCC3)cc1)OCO2	-1%

High-throughput results deposited in PubChem by National Center for Advancing Translational Sciences (NCATS).
